PKM2 inh: inhibitors of human pyruvate kinase M2; AID 1634; Potency, µM (doses to about 57.5 µM), for the others: at the highest dose activity change, negative = inhibition, usual class: inhibitors; purified PKM2, ATP generation, Kinase-Glo luminescence; 260,000 compounds, 0.058% hits; further: potency means the concentration at half of the fitted maximal effect; nearly all actives have a fitted effect of over 60% in size
Target sequence (P14618 whole entry, looked up): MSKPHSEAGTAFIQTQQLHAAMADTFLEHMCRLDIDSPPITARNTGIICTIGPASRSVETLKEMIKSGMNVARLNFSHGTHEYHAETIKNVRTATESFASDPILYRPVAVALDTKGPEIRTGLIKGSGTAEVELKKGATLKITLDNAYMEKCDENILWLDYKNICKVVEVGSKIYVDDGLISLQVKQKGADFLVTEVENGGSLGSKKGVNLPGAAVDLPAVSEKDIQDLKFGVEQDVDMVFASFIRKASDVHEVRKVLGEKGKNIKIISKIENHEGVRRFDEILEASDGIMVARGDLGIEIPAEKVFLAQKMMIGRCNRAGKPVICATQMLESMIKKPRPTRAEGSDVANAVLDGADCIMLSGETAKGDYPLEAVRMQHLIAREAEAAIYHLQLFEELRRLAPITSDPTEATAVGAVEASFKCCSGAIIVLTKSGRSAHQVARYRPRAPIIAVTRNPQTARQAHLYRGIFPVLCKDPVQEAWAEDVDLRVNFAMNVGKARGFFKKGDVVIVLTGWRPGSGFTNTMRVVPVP
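Enzyme run at intermediate activity with final 0.1 mM ADP, 0.5 mM PEP (50 mM imidazole pH7.2, 50 mM KCl, 7 mM MgCl2), incubated 1 h at r.t. ATP formed read by Kinase-Glo luminescence, normalized to no-enzyme (full inhibition) and uninhibited wells.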
PKM2 inh dose: dose-dependently blocks human pyruvate kinase M2 activity. shares compounds with PKM2 inh. purified hPK-M2, Kinase-Glo ATP luminescence, 1 h. Potency, µM (titrated, usually from 57.5 µM), inactives show at the highest dose activity change, negative = inhibition, usual class: inhibitors. 55 compounds, 50% hits. AID 2263
PKM2 FLuc cs: counter-screen for pyruvate kinase M2 inhibitors: firefly luciferase inhibition. shares compounds with PKM2 inh. Kinase-Glo firefly luciferase, luminescence, 8 min. Potency, µM (series often up to 57.5 µM), inactives show top-dose activity, negative = inhibition, usual class: inhibitors. 55 compounds, 30% hits. AID 2265
PKM2 inh LDH: PKM2 (human) inhibition, NADH coupled readout | shares compounds with PKM2 inh | purified hPK-M2, LDH-coupled NADH fluorescence kinetic | Potency, µM (top dose mostly 57.5 µM), for inactives: at the top dose activity change, negative = inhibition, usual class: inhibitors | 55 tested, under 10 active | AID 2267
The depositor's hits bear a star. A selection follows. The call rests on the fitted dose curve; in most records, active means well fitted curve in the direction sought with a large enough effect; inconclusive means small, poorly fitted or top-dose-only effect, or another doubt; inactive means no such curve, though single readings can be large; an effect the other way counts as inactive or inconclusive.

Screening NS(=O)(=O)c1ccc2c(c1)oc(=O)c1cc(S(N)(=O)=O)ccc12 returned PKM2 inh 160.3%.
`COc1cccc(CNc2ccc([N+](=O)[O-])cc2Cl)c1O` gave PKM2 inh 43.7%.
For Cc1ccc(-c2cc(-c3ccc(F)cc3)c(C#N)c(N)n2)o1 the results were PKM2 inh 47.9%.
For COC(=O)c1cc2c(C(F)(F)F)nn(C)c2s1 the results were PKM2 inh 48.0%.
Screening COc1ccc(S(=O)(=O)Nc2ccc(-n3cccc3)cc2)cc1 returned PKM2 inh 116.8%.
`Cc1ccc(-c2cc(-c3ccc(C)o3)nc(N)c2C#N)cc1` gave PKM2 inh 57.9%.
`Clc1cc2c(c(CSc3nc4ccccc4n4cccc34)c1)OCOC2` gave PKM2 inh 30.1%.
Cc1ccc2nc(-c3ccc(C)o3)c(Nc3ccccc3)n2c1 was read as PKM2 inh dose 6.8%, PKM2 FLuc cs 0.9% and PKM2 inh LDH inconclusive.
Cc1ccc(Nc2c(-c3ccc(C)o3)nc3ccccn23)cc1 was read as PKM2 inh dose 10.2%, PKM2 FLuc cs -0.2% and PKM2 inh LDH 4.61µM*.
For Cc1ccc2nc(SC(C)C(=O)NCc3ccc4c(c3)OCO4)[nH]c2c1 (stereo not given) the results were PKM2 inh 43.9%.
`O=C1C(Cl)=C(Nc2ccccc2O)C(=O)N1CCc1ccccc1` gave PKM2 inh 45.7%.
COc1ccc(NS(=O)(=O)c2cccc(C(=O)N/N=C/c3ccc(O)cc3)c2)cc1 was read as PKM2 inh 57.2%.
For Cc1ccc(-c2nc3ccccn3c2Nc2ccccc2)o1 the results were PKM2 inh 66.5%.
Cc1ccc(-c2cc(-c3ccc(Cl)cc3)c(C#N)c(N)n2)o1 was read as PKM2 inh 58.3%.
Screening Cc1ccc(NS(=O)(=O)c2ccc3c(c2)CC(=O)N3)cc1C returned PKM2 inh 64.8%.
O=[N+]([O-])c1ccc2c(OCc3nnc(-c4ccccc4Br)o3)ncnc2c1 was read as PKM2 inh 43.3%.
`Cc1ccc2nc(-c3ccc(C)o3)c(Nc3ccc(F)cc3)n2c1` gave PKM2 inh dose 7.3%, PKM2 FLuc cs -0.3% and PKM2 inh LDH inconclusive.
Cc1ccn2c(NC3CCCCC3)c(-c3ccc(C)o3)nc2c1 was read as PKM2 inh dose 16.2%, PKM2 FLuc cs 5.0% and PKM2 inh LDH -9.4%.
`COC(=O)[C@@]1(Cc2ccc(F)cc2)[C@H]2c3cc(C(=O)N4CCCC4)n(Cc4ccc(C)o4)c3C[C@H]2CN1C(=O)c1ccccc1` gave PKM2 inh 61.7%.
For Cc1ccc(-c2nc3cnccn3c2Nc2ccc3c(c2)OCO3)o1 the results were PKM2 inh 66.5%.
For Cc1cc(C)n2c(Nc3ccc4c(c3)OCCO4)c(-c3ccc(C)o3)nc2n1 the results were PKM2 inh 43.5%.
Cc1ccc(-c2nc3ccc(Cl)cn3c2Nc2ccccc2)o1 was read as PKM2 inh dose 14.3%, PKM2 FLuc cs 1.9% and PKM2 inh LDH -21.0%.
`Cc1cc(C)n2nc(CNS(=O)(=O)c3ccc(F)c(C)c3)nc2n1` gave PKM2 inh 61.0%.
For Cc1ccc2nc(-c3ccc(C)o3)c(Nc3ccc4c(c3)OCO4)n2c1 the results were PKM2 inh dose 11.8%, PKM2 FLuc cs 1.7% and PKM2 inh LDH -5.8%.
For Cc1ccc(Nc2c(-c3ccc(C)o3)nc3cnccn23)cc1 the results were PKM2 inh 63.7%.
Fc1ccccc1-c1ccc(-c2nc3ccc(Cl)cn3c2Nc2ccc(Cl)cc2)o1 was read as PKM2 inh dose 13.9%, PKM2 FLuc cs 5.3% and PKM2 inh LDH 2.3%.
`Cc1ccc(-c2nn(-c3ccccc3)cc2C2SCC(=O)N2Cc2ccccc2)o1` (stereo not given) gave PKM2 inh 40.3%.
For CCC(CC)c1nnc(NC(=O)c2cccnc2SC)s1 the results were PKM2 inh 34.2%.
For O=c1[nH]c(Cn2nnc(-c3ccccc3)n2)nc2scc(-c3ccccc3)c12 the results were PKM2 inh 106.8%.
Screening CCCCC(=O)OCC(=O)Nc1ccc(SC(F)F)cc1 returned PKM2 inh 32.6%.
CC(=O)CC1(OC(C)=O)C(=O)N(C)c2ccccc21 (stereo not given) was read as PKM2 inh 34.3%.
COc1cc(C(=O)NCC(=O)N2CCN(S(=O)(=O)c3cc(C)ccc3C)CC2)cc(OC)c1OC was read as PKM2 inh 32.3%.
